HepG2 viability: HepG2 cytotoxicity, counter-screen for TGF-b inhibitors | 410,000 tested, 0.76% active | Potency, µM (top dose mostly 46.1 µM), without a hit: at the highest dose activity change, negative = cytotoxicity, hits mostly cytotoxic | HepG2 CAGA-GFP viability, ATP luminescence, 18 h | AID 588856
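HepG2 CAGA-GFP cells (1000/well, DMEM with 1% FBS) received compound, then TGF-beta at 500 pg/mL final, and were incubated 18 hours at 37 degrees C. Viability was read by CellTiter-Glo luminescence. Media-only wells were set as complete cell-killing and DMSO as no toxicity.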
DT40 TDP1 CPT: growth inhibition of DT40 Tdp1-/-;hTDP1 cells with camptothecin (screen for TDP1 inhibitors); chicken DT40 Tdp1-/-;hTDP1 cells + 20 nM CPT, ATP luminescence, 48 h; 420,000 tested, 12% active; Potency, µM (titrated, usually from 46.2 µM), inactives show at the top dose activity change, negative = growth inhibition, usual class: inhibitors; AID 686979; further: on the % scale 0 is the no-effect control and ±100 the full control effect; nearly all actives have a fitted effect of over 55% in size
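Chicken DT40 Tdp1-/- cells stably complemented with human TDP1 were seeded at 400 cells/well in medium containing 20 nM camptothecin, exposed to pin-transferred compounds, and grown at 37 °C for at least 48 hr. Viability was read as ATP luminescence.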
HT1080NT lethal: kills 2HG-producing HT-1080-NT fibrosarcoma cells | Potency, µM (titrated, usually from 46.1 µM), for the others: at the top dose activity, negative = less viability, actives largely listed as cytotoxic | 360,000 tested, 1.6% active | AID 686970 | HT-1080-NT fibrosarcoma viability, CellTiter-Glo ATP luminescence, 48 h;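 further: NT is the 2HG producing partner of a matched IDH1 knockdown line; 0% = DMSO-treated cells and -100% = media-only wells without cells; nearly all actives have a fitted effect of over 55% in size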
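Read-out is CellTiter-Glo luminescence after 10 minutes at room temperature, following 48 hours' compound treatment of HT-1080-NT cells (750 cells/well, RPMI, 5% FBS, 37 degrees C).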
HT1080 IDH1KD tx: kills HT-1080 cells with IDH1 knockdown | HT-1080 IDH1 knockdown viability, ATP luminescence, 48 h | Potency, µM (top dose mostly 46.1 µM), without a hit: at the highest dose activity, negative = toxicity, most hits filed as cytotoxic | 360,000 tested, 2% active;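 further: 0% = DMSO wells and -100% = cell-free medium wells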
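HT-1080-IDH1KD cells (IDH1 knocked down), 750/well in RPMI with 5% FBS, treated with compound 48 h at 37 degrees C. Viability by CellTiter-Glo luminescence, normalised to DMSO and no-cell wells; concentration-response curves classed.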
TGFb inhibitor: TGF-b pathway inhibition; 410,000 tested, 1.2% active; Potency, µM (series often up to 46.1 µM), for the others: top-dose activity, negative = inhibition, most hits filed as inhibitors; HepG2 CAGA-GFP TGF-b/SMAD3 reporter, GFP fluorescence, 18 h; TGF-beta stimulated, 500 pg/mL final; further: on the % scale 0 is the no-effect control and ±100 the full control effect; nearly all actives have a fitted effect of over 65% in size
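Per well, imaged GFP fluorescence of HEPG2 CAGA-GFP cells gives the signal; cells get compound, then TGF-beta (500 pg/mL final), 18 h at 37 degrees C; %Activity versus -TGF-beta and +DMSO controls.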
TDP1 cell noCPT: qHTS for Inhibitors of human tyrosyl-DNA phosphodiesterase 1 (TDP1): qHTS in cells in absence of CPT; DT40 Tdp1-/- hTDP1 cells, no CPT, ATP luminescence, 48 h; Potency, µM (doses to about 46.2 µM), inactives show top-dose activity change, negative = growth inhibition, usual class: inhibitors; 420,000 tested, 15% active; further: on the % scale 0 is the no-effect control and ±100 the full control effect; nearly all actives have a fitted effect of over 55% in size
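Growth of hTDP1-complemented DT40 Tdp1-knockout cells is measured by ATP luminescence after at least 48 hr compound exposure at 37 °C, with DMSO substituting for the 20 nM CPT used in the parallel screen.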
The depositor's hits bear a star; u = inconclusive; x = no result shown; ! = not confirmed by another sample; [ ] = another dose, or the depositor's remark. The list is not random: actives were taken first. Their share in the collection is about 17%. The call rests on the fitted dose curve; in most records, active means well fitted curve in the direction sought with a large enough effect; inconclusive means small, poorly fitted or top-dose-only effect, or another doubt; inactive means no such curve, though single readings can be large; an effect the other way counts as inactive or inconclusive. Potency means the concentration at half of the fitted maximal effect.

SMILES	HepG2 viability	DT40 TDP1 CPT	HT1080NT lethal	HT1080 IDH1KD tx	TGFb inhibitor	TDP1 cell noCPT
CN(C)CCCNS(=O)(=O)c1ccc(N2CCN(Cc3ccc4c(c3)OCO4)CC2)c([N+](=O)[O-])c1	-21%	23µM*	u	u	-21%	21µM*
O=C(OCC(O)CO)c1ccccc1Nc1ccnc2cc(Cl)ccc12 (stereo not drawn)	-2%	u	-15%	-20%	0%	u
COc1ccc(CN2CCSc3sccc3C2=O)cc1	-4%	-4%	-2%	3%	-6%	-5%
O=C(NCc1ccco1)c1ccc(COCC(F)(F)F)cc1	0%	-8%	10%	-6%	-8%	-14%
CC(C)(C)OC(=O)C[C@@H]1C/C=C\C[C@@H](CC(=O)N[C@H](CO)Cc2ccccc2)C(=O)NC[C@H](c2ccccc2)OC1=O	4%	u	10%	4%	6%	u
CCCC[C@@H]1CCCO[C@@](C(=O)NCCN2CCOCC2)(C(F)(F)F)C1	-22%	x	x	x	u	x
Cc1noc(C)c1COc1cccc(C(=O)OC(C)C(=O)Nc2ccc3c(c2)OCO3)c1 (stereo not drawn)	-6%	1µM*	10µM*	5µM*	-31%	0.82µM*
Cc1cc(C)cc(NC(=O)CSc2nc3c([nH]c4ccccc43)c(=O)n2-c2ccc(F)cc2)c1	-48%	8.2µM*	x	x	u	21µM*
Nc1nc2c(ncn2C2C[C@H](O)[C@@H](CO)O2)c(=O)[nH]1 (stereo partly drawn)	4%	10µM*	u	u	3%	6.5µM*
O=C(CCn1nnc2ccccc21)N/N=C\Cc1ccccc1	16%	6%	15%	-1%	-12%	-16%
Cc1ccc(NC(=O)COc2ccccc2C=O)cc1Cl	15%	5%	-29%	-20%	18%	-28%
O=C(c1ccc(CSc2nc3ccncc3n2Cc2ccccc2F)cc1)N1CCCCCC1	-13%	u	x	x	u	26µM*
Cc1cc(-c2nnc(SCC(=O)Nc3nc(-c4ccccc4)cs3)o2)no1	-8%	15µM*	-1%	1%	11%	u
Cc1nn(C(C)C(=O)NCc2ccccc2Cl)c(=O)c2c1sc1ccccc12 (stereo not drawn)	-17%	u	-2%	-3%	0%	u
O=C(COC(=O)c1ccc2ccccc2n1)Nc1cccc(S(=O)(=O)NC2=NCCCCC2)c1	-75%	-7%	-8%	-6%	-2%	-13%
Cc1cccc(Cc2cnc(NC(=O)C3Cc4ccc(C)cc4C(=O)O3)s2)c1 (stereo not drawn)	-39%	x	x	x	u	x
CCO[C@@H]1O[C@H](C(COCc2ccccc2)OCc2ccccc2)[C@H](OCc2ccccc2)[C@H]1O (stereo partly drawn)	x	11µM*	x	x	x	u
CC(=O)Nc1cccc(-c2ccnc3c2CC(C(=O)NCc2ccc(F)c(F)c2)O3)c1 (stereo not drawn)	-3%	3.3µM*	u	u	-9%	3.3µM*
COc1cc(OC)nc(Nc2nc(C(N)COCc3ccccc3)cs2)n1 (stereo not drawn)	-70%	u	u	u	u	u
O=[N+]([O-])c1ccc(O/N=[N+](\[O-])N2CCCC2)c([N+](=O)[O-])c1	-82%	x	x	x	u	x
NC(COCc1ccccc1)c1csc(Nc2nncc3ccccc23)n1 (stereo not drawn)	-91%	u	u	u	u	21µM*
Cn1c(Cc2ccccc2)nnc1SCc1nc2ccccc2c(=O)[nH]1	0%	1%	-18%	-5%	-4%	-14%
Cc1cc(C)c(C#N)c(SCC(=O)c2ccc(Cl)cc2Cl)n1	-6%	u	u	u	3%	16µM*
Cc1cccc(-c2noc(CN(C3CCCCC3)S(=O)(=O)c3ccc(F)cc3)n2)c1	-11%	21µM*	x	x	-19%	15µM*
COc1ccccc1CNCCCCCCNCCCCCCCCNCCCCCCNCc1ccccc1OC	x	13µM*	x	x	x	6.5µM*
SMILES	HepG2 viability	DT40 TDP1 CPT	HT1080NT lethal	HT1080 IDH1KD tx	TGFb inhibitor	TDP1 cell noCPT
COc1ccc(C)cc1NC(=O)CNC(c1ccccc1)c1ccc(C)cc1 (stereo not drawn)	-11%	3.3µM*	u	5.2µM*	u	3.3µM*
O=C(NC(=S)NCCN1CCOCC1)c1cccc(Cl)c1	2%	1%	25µM*	u	-20%	1%
COc1ccc(N(C(=O)c2ccccc2C)S(=O)(=O)c2ccc(C)cc2)cc1	-21%	12µM*	x	x	6%	u
Cc1ccc(-n2ncc3c(NC4CCCCCC4)ncnc32)cc1	2%	13µM*	x	x	18%	18µM*
O=C(CC1C(=O)NCCN1CC1CCCCC1)NCc1ccc(F)cc1F (stereo not drawn)	5%	-1%	-16%	-6%	-6%	-18%
Cc1cc(C)n(-c2nc(NCc3cccnc3)c3c4c(sc3n2)COC(C)(C)C4)n1	-39%	u	u	23µM*	u	u
COc1ccc(-c2cn3cccnc3n2)cc1NC(=O)COc1ccccc1	-63%	21µM*	x	x	u	13µM*
COc1ccc(-c2nc3scc(CCNS(=O)(=O)c4cccs4)n3n2)cc1	-13%	21µM*	x	x	-7%	18µM*
CCN(CC(=O)Nc1ccc2c(c1)OCCO2)C(=O)c1ccc(C)c(S(=O)(=O)N2CCOCC2)c1	0%	-26%	2%	-1%	9%	-23%
CCOc1ccc(NC(=O)Cn2c(=O)n(-c3cccc(OC)c3)c(=O)c3c4c(sc32)CCCC4)cc1	-2%	u	x	x	-8%	-2%
CCCc1nnc(NC(=S)Nc2ccccc2)s1	-30%	4.6µM*	16%	12%	1%	3.3µM*
N=C(N)SCCc1cccc(CCSC(=N)N)c1	-22%	16µM*	-3%	-22%	10%	16µM*
CCCSc1nsc(NC(=O)CC)n1	-20%	-13%	9%	-4%	u	u
Cc1ccc(CN2C(=O)c3ccccc3Sc3ccc(C(=O)NC4CCCCC4)cc32)cc1	-5%	-2%	x	x	-2%	-18%

Screening results: PubChem, National Center for Advancing Translational Sciences (NCATS)
